In the library only some 3.9% were active in any assay of this set; here they are far more common.
CCHF vOTU inh: blocks the CCHF virus ovarian tumor domain protease | 0.55% of 370,000 active | CCHFV vOTU protease, Pep-AMC fluorescence | AID 651958 | inhibition, % at 11.5 µM; in the data active = inhibition above about 30%; note: 0% = vehicle wells with enzyme and 100% = no enzyme wells
BoNT F protease: inhibitors of Botulinum neurotoxin F light chain protease. Multiplex microsphere protease cleavage assay, flow cytometry. inhibition, % at 10 µM. 0.22% of 360,000 active; in the data active = inhibition above about 35%, passing the limit was not always enough; inconclusive = no clear call, values can overlap the other calls; note: plate controls were buffer without enzyme for full effect and enzyme alone for no effect
BoNT-A LC inh2: inhibitors of Botulinum neurotoxin A light chain protease; multiplex microsphere protease substrate cleavage, flow cytometry; inhibition, % at 10 µM; 0.17% of 360,000 active; note: plate controls were buffer without enzyme for full effect and enzyme alone for no effect
Bead autofluor: flagged as autofluorescent in microsphere protease counterscreen. fluorescence intensity (no concentration beside the values). compound autofluorescence counterscreen, microsphere flow cytometry; active compounds read high. AID 624483. 3.1% of 360,000 active; in the data active = fluorescence intensity above about 16000; inconclusive = no clear call, values can overlap the other calls
SARS 3CLpro inh: SARS-CoV 3CLpro protease inhibition. 0.14% of 290,000 active. P0C6X7. recombinant SARS-CoV 3CLpro, quenched FRET peptide cleavage. AID 1706. inhibition, % at 6 µM; in the data active = inhibition above about 12%
Anthrax LF inh2: blocks Bacillus anthracis lethal factor protease; P15917; multiplex microsphere protease cleavage assay, LF; inhibition, % at 10 µM; 0.12% of 360,000 active; note: plate controls were buffer without enzyme for full effect and enzyme alone for no effect
Target sequence (P15917 whole entry, looked up): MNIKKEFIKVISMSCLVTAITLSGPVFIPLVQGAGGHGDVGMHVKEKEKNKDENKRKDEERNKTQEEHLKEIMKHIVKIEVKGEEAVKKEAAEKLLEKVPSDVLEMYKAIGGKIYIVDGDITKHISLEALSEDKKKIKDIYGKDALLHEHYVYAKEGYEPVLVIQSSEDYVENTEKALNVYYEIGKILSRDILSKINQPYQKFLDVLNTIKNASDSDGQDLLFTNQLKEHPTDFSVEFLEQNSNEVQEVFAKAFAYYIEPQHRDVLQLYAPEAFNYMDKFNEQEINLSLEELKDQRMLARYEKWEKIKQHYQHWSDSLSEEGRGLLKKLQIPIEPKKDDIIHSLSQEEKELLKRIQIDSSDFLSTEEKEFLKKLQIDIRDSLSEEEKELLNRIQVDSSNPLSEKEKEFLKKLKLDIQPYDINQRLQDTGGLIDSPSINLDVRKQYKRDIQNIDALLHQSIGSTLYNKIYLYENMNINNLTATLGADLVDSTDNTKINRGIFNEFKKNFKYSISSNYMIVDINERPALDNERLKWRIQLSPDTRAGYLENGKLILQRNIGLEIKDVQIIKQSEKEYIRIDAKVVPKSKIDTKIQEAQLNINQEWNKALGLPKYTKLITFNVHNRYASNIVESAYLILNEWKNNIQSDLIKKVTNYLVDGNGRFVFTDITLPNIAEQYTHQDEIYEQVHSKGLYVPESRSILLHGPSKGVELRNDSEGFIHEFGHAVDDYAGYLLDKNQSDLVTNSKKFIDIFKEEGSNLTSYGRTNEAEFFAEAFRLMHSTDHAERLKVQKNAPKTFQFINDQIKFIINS
Active calls of the source: *; ? = inconclusive; . = no result shown. Cut-off read from the data, not from the text of the source, unless noted: active = inhibition above about 30%; inconclusive = no clear call, values can overlap the other calls; inactive = below that.

SMILES	CCHF vOTU inh	BoNT F protease	BoNT-A LC inh2	Bead autofluor	SARS 3CLpro inh	Anthrax LF inh2
CC(C)NC(=O)C1(C)CCN1C(=O)C1(c2ccccc2)CC1 (centres undefined)	-1.5	5.4	0.3	3968	.	1.9
COc1ccccc1-c1nnc2sc(COc3ccccc3)nn12	1.6	10.6	7.5	20024*	3.2	-12.1
CCn1ncc(C2=NOC(C(=O)NCc3ccccc3)C2)c1C (centres undefined)	-8.2	-9.6	?	26555*	-1.1	-1.1
CC(=O)c1cccc(NC(=O)C2CCCN2S(=O)(=O)c2cccs2)c1 (centres undefined)	-3.9	-4.4	-0.2	3043	.	1.4
O=c1[nH]c(-c2ccc(O)cc2)nc2scc(-c3cccs3)c12	-6.0	-2.8	-1.1	5273	3.5	-1.9
S=c1[nH]nc(COc2ccc(Cl)cc2)o1	-3.6	0.3	?	19965*	-0.5	-4.5
CCCC(=O)c1c(O)[nH]c(=O)[nH]c1=O	-3.8	-1.8	-0.7	22341*	-5.8	2.3
Cc1nc(NC(=O)c2ccccc2)sc1-c1csc(NCCc2ccccc2)n1	-3.6	1.5	3.9	25254*	1.6	2.0
O=C(Nc1cccc2ncccc12)c1ccc([N+](=O)[O-])o1	19.0	3.2	0.0	3601	-0.2	-8.2
Cc1cc(/C=N/n2cnnc2)c(C)n1-c1ccc(OCc2ccccc2F)cc1	-10.4	-18.3	-2.4	11396	1.7	-6.8
COc1cc2c3c(c1)-c1c(sn(-c4cc(OC)ccc4OC)c1=S)C(C)(C)N3C(=O)C2=O	-1.0	1.3	2.0	21539*	-0.8	-6.3
COc1ccc(C2C(C(=O)Nc3cc(OC)c(OC)c(OC)c3)CCC(=O)N2c2ccc(OC)cc2)cc1 (centres undefined)	-5.4	.	.	.	.	.
CCCN1CCC2(CC1)NC(C(=O)O)Cc1c2[nH]c2ccccc12 (centres undefined)	.	-4.3	1.3	3821	1.0	0.0
Cc1ccc(S(=O)(=O)N2CCCC(C(=O)NCCCN3CCCCC3C)C2)cc1 (centres undefined)	0.9	0.5	1.8	25210*	0.3	1.6
CC(C)NC(=O)NC(=O)COC(=O)CCOc1ccccc1	2.8	-1.1	-0.2	24104*	-3.1	0.9
CCc1cccc(C)c1NC(=O)c1cccnc1	-4.0	?	4.9	3027	3.2	31.2*
COc1ccc(OC)c(NC(=O)C2CCN(Cc3cnn(-c4ccccc4)c3-n3cccc3)CC2)c1	-7.6	-3.8	-1.5	20746*	-2.6	-4.0
O=C(OC12CCCN(C1)/C(=C/c1ccc(Cl)cc1)C2)c1ccccc1 (centres undefined)	3.5	.	.	.	.	.
CCC(C(=O)NC1CCCC1)N(C(=O)Cn1nnc(-c2ccc(C)o2)n1)c1cnc2ccccc2c1 (centres undefined)	5.2	-10.6	-9.5	26220*	2.6	-0.9
CCOCCCNC(=S)NNC(=O)CCn1nc(C)c(Br)c1C	.	-4.7	-5.2	24089*	0.9	-0.6
CC1(C)CC(=O)C2=C(C1)c1c(ccc3ccccc13)NC2c1ccco1 (centres undefined)	-84.8	-9.1	-1.4	11570	-4.2	-1.0
Cc1cc2occ(CC(=O)N(C)CC(=O)Nc3cccc(F)c3)c2cc1C	17.1	-11.6	-3.3	4923	6.5	-0.1
CCOc1ccc(NC(=O)CN(C)C(=O)C(C)N2C(=O)c3ccccc3C2=O)cc1OCC (centres undefined)	8.1	1.6	0.0	3591	.	3.4
O=C1c2ccccc2C(=O)N1CC#CCN1CCN(C2CCCCC2)CC1	4.4	10.1	2.8	3806	-4.1	-0.9
CC(NC(=O)COC(=O)c1cn(-c2ccccc2)nc1-c1cccs1)c1ccccc1 (centres undefined)	2.2	5.1	6.6	18189*	1.7	-10.4
SMILES	CCHF vOTU inh	BoNT F protease	BoNT-A LC inh2	Bead autofluor	SARS 3CLpro inh	Anthrax LF inh2
COc1cccc(-c2nc(CS(=O)CC(=O)NCCc3ccccc3)c(C)o2)c1 (centres undefined)	-12.2	4.5	-0.3	4236	1.6	-0.9
O=C(O)c1cc(NCc2ccc(F)cc2)ccc1N1CCOCC1	-3.9	-6.7	1.1	3387	3.4	-3.4
CCC1(C)Cc2c(sc3nn[nH]c(=O)c23)CO1 (centres undefined)	.	-1.9	-1.0	16707*	0.8	-0.6
CC(C)N1C(=O)S/C(=C/c2cccnc2)C1=O	4.5	2.4	?	22160*	-3.3	-3.2
CCOc1ncccc1C(=O)Nc1cccc(S(=O)(=O)N2CCOCC2)c1	-9.4	-2.3	-0.2	3545	.	-0.5
CCOC(=O)C1=C(CN2c3ccccc3CC2C)NC(=O)NC1c1ccccc1 (centres undefined)	8.4	15.9	54.5*	2062	0.3	43.9*
Cc1cc(C(=O)CSc2nc3ccc(Cl)cc3[nH]2)c(C)n1C	13.2	-3.7	-2.7	23487*	2.8	-9.2
O=C(N/N=C/c1ccc(Cl)c([N+](=O)[O-])c1)c1ccc2nc[nH]c2c1	12.1	0.0	0.9	2851	0.6	-0.5
COc1cccc(C2NC(=O)NC(O)(C(F)(F)F)C2C(=O)c2cccnc2)c1OC (centres undefined)	-1.6	-0.5	0.7	22761*	-1.8	1.3
COc1ccc(OC)c(S(=O)(=O)Nc2cccc3c(O)cccc23)c1	-6.5	2.5	0.3	5763	.	-5.0
CCC(=O)N1CCC1(C)C(=O)Nc1cc(OC)ccc1OC (centres undefined)	-9.2	-27.3	-1.7	4180	.	-8.9
CN(C)S(=O)(=O)N(CC(=O)Nc1ccc(F)c(F)c1)c1ccccc1	-10.1	0.3	0.7	19146*	1.6	-0.8
C[C@H]1COc2cc(Br)ccc2S(=O)(=O)N1Cc1cn(Cc2ccc(F)cc2)nn1	1.9	.	.	.	.	.
Cc1c(NC(=O)C(C)OC(=O)c2sc3ccccc3c2Cl)c(=O)n(-c2ccccc2)n1C (centres undefined)	0.1	-5.1	0.2	2440	-0.3	0.8
CCC(CO)Oc1cc(NCc2ccccc2)c2ncn(C(C)C)c2c1 (centres undefined)	10.2	0.8	-0.8	4155	.	2.4
CCOc1ccc(NC(=O)Cn2sc3nc(C)cc(C)c3c2=O)cc1	.	-13.6	-1.4	?	-1.4	-4.4
Cc1cc(C(=O)NC2CCCN(Cc3ccccc3F)C2)n[nH]1 (centres undefined)	-1.3	-1.3	-2.8	6764	0.3	-2.1
COc1ccc(N2CCN(C(=O)C3CCC(Cn4c(=S)[nH]c5ccccc5c4=O)CC3)CC2)cc1 (centres undefined)	7.6	-8.8	-1.6	17035*	-0.1	-8.1
COc1ccc([N+](=O)[O-])cc1NC(=O)C(C)OC(=O)CC1CCCC1 (centres undefined)	5.3	-2.9	0.5	3556	.	-2.7
CN(C)CCOC(C1CCCCC1)C1CCCCC1	18.6	-4.0	-2.6	24587*	-9.8	-6.4
O=C(NC1CCCCCC1)c1ccc(S(=O)(=O)NCc2ccco2)cc1	-5.3	-1.3	-1.0	23471*	2.0	-1.1
COC(=O)C(C)Sc1nnc(-c2ccncc2)o1 (centres undefined)	4.1	-1.8	?	21757*	-1.1	-5.2
CCN1CCN(c2nc3ccccc3nc2C(C#N)S(=O)(=O)c2ccc(C)c(C)c2)CC1 (centres undefined)	1.6	-2.1	-0.2	22821*	-2.1	-0.8
COC(=O)C1CC2=C(CCC2=O)N(c2ccccc2)C1=O (centres undefined)	10.5	-4.5	-0.2	4095	.	4.7
Fc1ccc(N2CCN(c3ccc4c(C(F)(F)F)cc(C(F)(F)F)nc4n3)CC2)cc1	0.2	3.5	3.8	21176*	-0.8	-3.5
Nc1nonc1-c1noc(CCCOc2ccc(Cl)cc2Cl)n1	-1.4	-2.4	?	22747*	1.3	-2.3

Compound activity (PubChem)
